Data from PubChem BioAssay AID588345 (Broad Institute, 2011).
Out of some 1,300 compounds screened, about 850 (65%) were called active. Another 1% or so got no clear call; they are omitted. No rule for the calls is given here. So high a share suggests a set chosen from earlier hits. Only a sample is shown. Results with a measured potency or affinity are listed apart.

target: Dual specificity tyrosine-phosphorylation-regulated kinase 1A (Rattus norvegicus) (UniProt Q63470); assay: Dyrk1A enzyme activity inhibition – biochemical, cherry-pick, plate reader, 2124-01, dose response (AID 588345); details: Dyrk1A kinase biochemical assay; series mostly up to 12 µM; activity change, negative = inhibition: at the top concentration

Activity change, negative = inhibition, inactive:
O=S1(=O)N=C(N(Cc2cccs2)c2ccc(O)cc2)c2ccccc21 -39.4%
CCCCC(=O)Nc1cc(Cl)ccc1C(=O)O 2.42%
CC(C)CC(NC(=O)C1CCC(C)CC1)C(=O)Nc1ccc2c(c1)OCCO2 (configuration not stated) -0.401%
O=C(O)c1cc2ccccc2c2cc(Br)ccc12 6.75%
CCOCC(=O)Nc1nc2c(s1)C(=O)CC(C)(C)C2 -6.16%
O=C1CCCc2c1cc(C(=O)NCCCN1CCOCC1)c(=O)n2-c1ccc(Cl)cc1 15.7%
CCOc1ccccc1C(=O)Nc1ccccc1C(N)=O 16.9%
c1ccc2c(-c3nc(C4CCCCC4)no3)cc(-c3ccncc3)nc2c1 -12.2%
O=C(/C=C/c1ccccc1)Nc1cccc(C(=O)NC2CC2)c1 -23.3%
COc1cccc(C(=O)NNC(=O)/C=C/c2ccccc2)c1 -0.825%
O=C(O)/C=C/c1ccc2noc(-c3ccccc3)c2c1 9.02%
Nc1nonc1-n1nnc(C(=O)N/N=C\c2ccncc2)c1CN1CCCCC1 16.2%
COc1cc2cnc(-c3ccccc3)c(-c3ccc([N+](=O)[O-])cc3)c2cc1OC 5.36%
COC(=O)CSc1nc(N)c(C#N)c(C(C)C)c1C#N 4.01%
COc1ccc2nc3c(cc2c1)c(NC(=O)C1CCCO1)nn3CC(C)C (configuration not stated) -39%
N#Cc1nc(-c2cccs2)oc1NCc1ccccc1Cl 4.98%
Cc1cccc(Cl)c1OCCCCn1ccnc1 -0.832%
c1cncc(-c2nc(NCCCn3ccnc3)c3ccccc3n2)c1 -32%
COc1cc(O)c2c(=O)c3c(O)ccc(O)c3oc2c1 15.1%
O=C(NN1C(=O)/C(=C/c2ccc(O)c([N+](=O)[O-])c2)SC1=S)c1ccccc1Cl 12.1%
CCCCOc1cccc(C(=O)NC(=S)Nc2ccc(Cl)c(C(=O)O)c2)c1 4.19%
CSCC(=O)Nc1nc(-c2ccc3c(c2)OCCO3)cs1 -45.8%
CC(C)c1nnc(NC(=O)Cn2nc(-c3ccc4c(c3)OCCO4)ccc2=O)s1 5.79%
CCC(=O)Nc1nc(-c2ccc3c(c2)OCCO3)cs1 -27.9%
c1ccc(Cc2nnc3sc(-c4ccc5c(c4)OCCO5)nn23)cc1 2.39%
Cn1nnnc1Sc1ncnc2scc(-c3ccc[nH]3)c12 6.62%
CCCn1cnc2scc(-c3ccc(OC)cc3)c2c1=O 8.44%
COCCCN(C(C)=O)c1nc(-c2ccc(OC)cc2)cs1 1.75%
COc1cc(CO)cc(Br)c1OCc1cccnc1 -1.47%
COc1cccc(/C=N/n2c(COc3ccccc3)n[nH]c2=S)c1O -73.5%
COC(=O)C1=C(C)N(CCCC(=O)O)C(=O)NC1c1ccc(Cl)cc1 (configuration not stated) 1.53%
COc1ccc(-n2c(C)nc3cc(C(=O)NCc4ccco4)ccc32)cc1 6.49%
COc1ccc(-n2c(C)nc3cc(C(=O)NCc4ccc5c(c4)OCO5)ccc32)cc1 -5.27%
Cc1cccc(-n2nc3c(c2NC(=O)CCC2CCCCC2)CS(=O)C3)c1C (configuration not stated) 8.66%
Cc1noc(NS(=O)(=O)c2ccc(N/C=C\C(=O)c3ccc(Br)cc3)cc2)c1C 2.2%
COc1ccc(C(=O)Nc2nc3ccccc3[nH]2)cc1S(=O)(=O)N1CCOCC1 6.37%
C=CCN1C(=O)/C(=C/c2ccccc2)S/C1=N/c1nccs1 11.6%
CC(C)(C)NC(=O)C(=O)NC(=O)c1c(F)cccc1Cl -4.54%
O=C(c1ccc2c(c1)OCCCO2)N1CCCCC1 3.39%
CC(NC(=O)COC(=O)c1ccc([N+](=O)[O-])s1)c1ccccc1 (configuration not stated) -0.463%
COC(=O)c1nn(-c2ccc3c(c2)OCO3)cc1O 3.31%
C=CCOC(=O)C1=C(C)NC(=O)NC1c1ccc(Cl)cc1 (configuration not stated) 7.5%
CCOC(=O)C1=C(C)OC(N)=C(C#N)C1c1cc2c(cc1Br)OCO2 (configuration not stated) -18%
C=CCc1ccc(OCCOc2ccc(/C=N/n3cnnc3)cc2OCC)c(OC)c1 -4.21%
Cc1ccccc1C(=O)N1CCN(c2ccc(NC(=O)c3cccc(OC(C)C)c3)cc2)CC1 8.66%
O=C(Nc1ccc(Cl)cc1)c1csc(-c2ccncc2)n1 -0.305%
O=C(Nc1ccc(F)cc1F)c1csc(-c2ccncc2)n1 -28.6%
c1ccc(-c2nnc3sc(Cc4cccs4)nn23)cc1 -9.39%
COC(=O)[C@]1(CC(C)C)N[C@H](c2ccc(-c3cccc(Cl)c3)cc2)[C@@H]2C(=O)N(C)C(=O)[C@@H]21 7.87%
Cc1cccc(CNc2ncnc3ccc(-c4ccoc4)cc23)c1 15.7%
CN(C)/C=C1/Oc2c(ccc3ccccc23)C1=O 1.24%
COc1cc(-c2cn(S(=O)(=O)c3cccc4nsnc34)nc2N)cc(OC)c1OC -9.11%
CCn1c2ccccc2c2cc(/C=N/O)ccc21 -50%
Cc1ccccc1NC(=O)CSc1[nH]c(=O)cc(C)c1C#N -5.2%
CCN1CCN(Cc2ccc(NC(=O)c3ccc(C)c(NC(=O)c4csc(-c5ccncc5)n4)c3)cc2C(F)(F)F)CC1 -1.6%
Cn1c(-c2ccccc2)c(C=O)c2ccccc21 7.44%
Cc1ccc(S(=O)(=O)/N=C2\C=C(Nc3cccc(C(=O)O)c3)C(=O)c3ccccc32)c(C)c1 -54.7%
Cc1ccccc1NC(=O)C1CCCN1S(=O)(=O)c1ccc2c(c1)n(C)c(=O)c(=O)n2C (configuration not stated) -5.91%
CCOC(=O)C[C@H]1c2cc(C(F)(F)F)ccc2S(=O)(=O)N1C(C)C 11%
COc1ccc(-c2nn(-c3ccccc3)cc2CO)cc1 0.31%
Cc1nc2c(c3c1[nH]c1ccccc13)C(=O)CC(C)(C)C2 -41.5%
CN(C)S(=O)(=O)c1ccc(Cl)c(C(=O)Nc2cccc3ncccc23)c1 3.66%
OCC[C@@H]1C[C@H](O)[C@@H](O)[C@@]2(CCc3ccccc3CO2)O1 2.35%
COC(=O)c1cc(NC(=O)Nc2cccc(Cl)c2)ccc1Cl 8.6%
CC(=O)c1cccc(NC(=O)Nc2cccs2)c1 -6.65%
COc1ccc(S(=O)(=O)N(C)C[C@H]2Oc3ccc(NS(=O)(=O)c4cccs4)cc3CC(=O)N([C@H](C)CO)C[C@H]2C)cc1 6.05%
CCOc1ccc(C2CC(c3cccc(OC)c3)Nc3nc(N)nn32)cc1 (configuration not stated) 2.82%
N#C/C(=C\c1ccc(O)c(O)c1)C(=O)NCCc1ccccc1 -29.2%
COc1cccc(C(=O)c2sc(NC(C)C)nc2N)c1 5.66%
O=C1CC(c2ccc(S(=O)(=O)NC3CC3)cc2)CN1 (configuration not stated) 2.56%
CNC(=O)c1cc2c(s1)-c1ccccc1CC2 -14.8%
Cn1c2ccccc2c2cc(/C=N/NC(=O)c3cc(O)ccc3O)ccc21 -0.468%
Cc1ccnc(NC(=O)c2cccc(S(=O)(=O)N3CCN(c4ccccc4)CC3)c2)c1 6.18%
COc1ccc(-n2c(Cn3c(=O)sc4ccccc43)nnc2SCC(=O)N2CCOCC2)cc1 -5.17%
c1ccc(-c2csc3nnc(SCc4ccc5c(c4)OCO5)n23)cc1 14.3%
COc1ccc2c(c1)C(=NN)c1cc(OC)ccc1-2 4.46%
CC(C)NC(=O)Nc1cccc2c1O[C@H](CN(C)C(=O)NC1CCCCC1)[C@H](C)CN([C@H](C)CO)C2=O -2.59%
CC(C)C[C@H]1COCCS(=O)(=O)N1Cc1cccc(Cl)c1 14.4%
CC(=O)C1C(c2ccc(Cl)cc2)NC(=O)NC1(O)C(F)(F)F (configuration not stated) -2.34%
Cn1c(C(=O)N2CCCC2)cc2c(=O)n(C)c3ccccc3c21 -14%
Fc1ccc(-c2nnc3sc(C4COc5ccccc5O4)nn23)cc1 (configuration not stated) 10.9%
NC(=O)c1cc2ccccc2oc1=NCc1ccccc1 5.63%
Nc1c(C(=O)NCc2ccccc2)nnn1Cc1ccccc1 -6.06%
S=c1[nH]cc(-c2ccc(Cl)cc2)n1Cc1ccccc1 -12.1%
C=C(C)Cn1c(N2CCN(CC)CC2)nc2c1c(=O)[nH]c(=O)n2C 9.32%
COCCCn1c(SCC(=O)NC2CCCCC2)nnc1-c1ccncc1 -4.11%
Nc1nc(N)nc(-c2ccc(Cl)c(Cl)c2)n1 -34.5%
CCNc1nc(N)nc(-c2cc(Cl)ccc2O)n1 -0.458%
Cc1cccc(NC(=O)c2cnc3sccn3c2=O)n1 5.97%
O=C(Nc1ccc(Cl)c(Cl)c1)OCc1cnc(Cl)s1 -3.39%
Cc1cc(O)c2c(c1)C(=O)c1cc(O)cc(O)c1C2=O -40.8%
CC1CCN(c2ncnc3nc[nH]c23)CC1 -3.53%
NC(=O)N/N=C1\c2ccccc2-c2c(C(N)=O)cccc21 13.6%
O=C(c1cccc2c1-c1ccccc1/C2=N/O)N1CCCCC1 5.52%
CCOC(=O)c1cnc2ccc(C)cc2c1Nc1ccc(N2CCOCC2)cc1 -8%
N#Cc1c(=O)c2nc(NCCCO)ncc2n2c(=O)c3ccccc3[nH]c12 3.42%
O=C(NNC1=C(C(=O)C(F)(F)F)CCC1)c1ccccc1O 19.1%
c1csc(CNc2ncnc3ccc(-c4ccoc4)cc23)c1 4.22%
c1cncc(-c2nc(NCc3ccco3)c3ccccc3n2)c1 -22.1%
CC(Nc1nc(-c2cccnc2)nc2ccccc12)c1ccc(F)cc1 (configuration not stated) -33.2%
N#CCSc1nc(Nc2ccc3c(c2)OCO3)c2ccccc2n1 -33.6%
Cc1nnc2c3ccccc3c(-c3cccs3)nn12 4.82%
CCCn1c2ccccc2c2cn[nH]c(=O)c21 4.44%
CCN(CC)CCCNC(=O)c1cc2c(=O)n(C)c3ccccc3c2n1C -19.7%
O=C(NCCc1ccccc1)C1CCN(S(=O)(=O)c2ccc(Br)s2)CC1 2.48%
N#Cc1nc(-c2ccccc2Cl)oc1NCC1CCCO1 (configuration not stated) -2%
COc1ccc(C(=O)N2CCN(c3c(C)cccc3C)CC2)cc1OC 11.9%
C=CCNC(=S)Nc1ccc2cn[nH]c2c1 -33.4%
Cc1ccc(CCNC(=O)C2CCN(S(=O)(=O)c3cccc4nonc34)CC2)cc1 4.41%
CCN(CC)c1ccc(NC(=O)CCc2nnc3ccc(N4CCCCC4)nn23)c(C)c1 9.53%
NS(=O)(=O)c1ccc(-c2ccc(/C=C3\SC(=O)NC3=O)o2)cc1 6.26%
Cc1ccc(C(=O)c2coc3ccc(OCC(=O)O)cc23)cc1 -3.85%
